GPR151 activ: activates the human receptor GPR151; Q8TDV0; PathHunter beta-arrestin GPR151 cells, luminescence; activation, % at 11.2 µM; 650,000 compounds, 1% hits; in the data active = activation above about 4.9%;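 note: 0% = median of compound wells and 100% = cells with positive control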
MITF primary: human MITF inhibition, primary screen | AlphaScreen MITF homodimerization, bead proximity signal | inhibition, % at 2.6 µM | 650,000 compounds, 0.91% hits | AID 1259374; in the data active = inhibition above about 50%;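 note: 0% = vehicle wells with protein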
Target sequence (O75030 whole entry, looked up): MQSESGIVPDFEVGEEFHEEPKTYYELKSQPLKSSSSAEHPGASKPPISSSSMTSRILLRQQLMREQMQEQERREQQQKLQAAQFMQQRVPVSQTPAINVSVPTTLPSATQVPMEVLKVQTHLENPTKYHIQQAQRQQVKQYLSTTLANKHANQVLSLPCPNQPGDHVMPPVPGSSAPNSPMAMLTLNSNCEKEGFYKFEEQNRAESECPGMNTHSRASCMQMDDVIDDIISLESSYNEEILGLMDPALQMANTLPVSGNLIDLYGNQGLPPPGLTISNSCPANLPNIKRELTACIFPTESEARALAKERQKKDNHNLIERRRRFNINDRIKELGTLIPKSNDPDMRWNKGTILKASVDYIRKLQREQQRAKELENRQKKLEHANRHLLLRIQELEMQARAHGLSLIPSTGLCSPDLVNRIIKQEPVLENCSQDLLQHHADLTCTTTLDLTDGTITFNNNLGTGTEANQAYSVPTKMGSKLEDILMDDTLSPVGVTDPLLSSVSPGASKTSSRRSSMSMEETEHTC
TEAD-YAP inh: TEAD-YAP interaction inhibition. AID 1259422. HEK-TIYL cells, TEAD-Gal4/YAP UAS-luciferase luminescence. 640,000 compounds, 1.4% hits. inhibition, % at 9.12 µM; in the data active = inhibition above about 32%;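 note: 0% = median of test compound wells and 100% = reference inhibitor wells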
FBW7 act: activators of human E3 ligase FBW7; AlphaScreen FBW7–phospho-cyclin E peptide binding, activator screen; 650,000 compounds, 0.13% hits; normalized activity (activation), % at 26.1 µM; Q969H0; in the data active = normalized activity above about 1.9%;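 note: purified mutant Fbw7 with reduced substrate affinity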
MITF confirm: human MITF inhibition, confirmation; AlphaScreen MITF homodimerization, biotin/His-MITF beads; inhibition, % at 2.6 µM; shares compounds with MITF primary; 4,700 compounds, 16% hits;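 active = inhibition above a cutoff derived from the DMSO control wells, cut at about 28% in these data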;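 note: 0% = MITF dimer wells with DMSO only; inhibitors lower the bead chemiluminescence by keeping MITF from dimerizing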
AlphaScreen DR: optically interferes with AlphaScreen signal in dose response; shares compounds with MITF primary; AlphaScreen optical interference counterscreen, cell-free; IC50, µM; 480 compounds, 6% hits; call rule not given here
AS interf ctr: AlphaScreen optical interference, counter-screen; shares compounds with MITF primary; inhibition, % at 2.6 µM; 4,700 compounds, 7.6% hits; LysRS AlphaScreen counterscreen, signal interference, triplicate;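 active = inhibition above a cutoff derived from the DMSO control wells, cut at about 30% in these data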
* = called active by the depositor; x = no result given. The list is not random: actives were taken first. Their share in the collection is about 3.4%.

SMILES	GPR151 activ	MITF primary	TEAD-YAP inh	FBW7 act	MITF confirm	AS interf ctr	others
CC(C)n1cnc2c(NC3CCN(Cc4ccccc4)CC3)nc(-c3ccc(N4CCN(C)CC4)cc3)nc21	0	1	28	0	x	x
O=C(c1ccc2c(c1)N(Cc1ccccc1)C(=O)CS2)N1CCOCC1	0	0	11	0	x	x
Oc1ccc(CNc2ccccc2)c2cccnc12	0	73*	4	-1	44*	80*
CN(CCc1ccccn1)Cc1cccc(Cl)c1	-1	51*	-9	0	-3	-2
Cc1noc(C)c1C(=O)NCC1Cc2cc(-c3ccc(S(C)(=O)=O)cc3)ccc2O1 (stereo not given)	0	-13	8	0	x	x
CCC(C)N1CCN(CC2CC=CCC2)CC1 (stereo not given)	0	62*	-1	0	17	17
O=C(NCc1cccs1)c1ccc(OCC(F)(F)F)cc1	-1	-10	-31	0	x	x
O=C(CN1CCN(CC(=O)c2ccco2)CC1)Nc1ccccc1F	1	66*	-10	0	9	14
Cc1ccc(OCc2c(C(=O)N3CCSCC3)c(=O)cc(C)n2Cc2ccccn2)cc1	-1	5	2	0	x	x
CCOc1ccccc1-n1cccc1/C=C1\C(=N)N2N=CSC2=NC1=O	1	2	-2	0	x	x
CCOC(=O)CN1C(=O)S/C(=C/c2ccc(C(=O)O)cc2)C1=O	0	0	-1	0	x	x
CCCN(CCC)S(=O)(=O)c1ccc(C(=O)Nc2sc3c(c2C(N)=O)CCN(CC)C3)cc1	1	71*	0	0	-2	-4
C=CCc1ccccc1OCCNCCOC	-2	52*	2	0	7	7
Nc1nccc(-c2ccc3nc(C4COc5ccc(C(=O)NCc6ccccc6)cc5C4)[nH]c3c2)n1 (stereo not given)	-2	4	-5	0	x	x
O=[N+]([O-])c1cccc(N(CC2CO2)S(=O)(=O)c2ccccc2)c1 (stereo not given)	0	51*	-3	0	-1	-9
CCC(=O)Nc1sc2c(c1C(N)=O)CCCC2	1	-10	11	0	x	x
COc1cc(C)ccc1OCCOCCN1CCCC(C)C1 (stereo not given)	1	63*	-1	0	-11	-7
CN(CCc1ccccn1)Cc1ccncc1	-1	83*	3	0	2	-1
Cn1c(C(O)c2ccc(OCc3ccccc3)cc2)nc2ccccc21 (stereo not given)	0	4	5	0	x	x
COC(=O)c1cccn(Cc2ccc(Cl)cc2)c1=O	1	9	4	0	x	x
O=C(Nc1ccccc1C(=O)O)c1cncc(Br)c1	-4	57*	-9	0	11	14
CCCCn1c(SC(CC)C(=O)Nc2ccc3c(c2)OCO3)nc2ccsc2c1=O (stereo not given)	-1	69*	2	0	0	0
COc1cc(CN2CCN(Cc3ccccc3)CC2)cc(OC)c1O	-2	79*	4	0	-35	0
COC(=O)c1cccc(C(=O)Oc2ccc(Br)cc2)n1	1	-1	0	0	x	x
CN1CCC(N(C)CC(O)COCc2ccccc2Cl)CC1 (stereo not given)	3	87*	-1	0	8	15
SMILES	GPR151 activ	MITF primary	TEAD-YAP inh	FBW7 act	MITF confirm	AS interf ctr	others
CCc1cc(OCCOCCN2CCN(CC)CC2)ccc1Cl	-2	68*	-20	0	4	18
COc1ccc(CN2CCN(C(=O)c3ccc(F)cc3)CC2)cc1Br	1	51*	-1	0	-2	10
COc1cc(Nc2nc(Nc3ccccc3)nc3nc[nH]c23)cc(OC)c1OC	1	8	18	0	x	x
CS(=O)(=O)c1ccc2nc(NC(=O)/C=C/c3cccc([N+](=O)[O-])c3)sc2c1	1	80*	1	0	-9	-6
COC(=O)c1c(NC(=O)c2ccc(S(=O)(=O)N3CCCCCC3)cc2)sc2c1CCN(C(C)C)C2	0	-20	-4	0	x	x
Cc1ccc(-c2cnc(NCc3cccc([N+](=O)[O-])c3)n2C)cc1	0	65*	7	0	-2	-2
COc1ccccc1C(=O)NC(=S)Nc1ccc(NC(C)=O)cc1	0	2	-54	0	x	x

Screening data deposited in PubChem BioAssay by The Scripps Research Institute Molecular Screening Center.
